# Results taken from PubChem BioAssay AID1745853 (National Center for Advancing Translational Sciences (NCATS), 2022).
# The campaign covered roughly 25,000 compounds. About 970 (3.9%) were called active. Another 8% or so got no clear call; they are omitted. The rule behind the calls is not given here. The full list was thinned out, with actives kept by preference.
# What was measured:
# Assay in all cases: Primary Screen for Target Class Profiling of Small Molecule Inhibitors of Methyltransferases
# [1] = target: Catechol O-methyltransferase (Homo sapiens) (UniProt P21964); settings: purified enzyme, MTase-Glo SAH luminescence; activity change, negative = inhibition: at 40 µM, stronger effect = lower value; outcome: 40 uM
# Chain of Catechol O-methyltransferase (Homo sapiens) (P21964 whole entry, looked up): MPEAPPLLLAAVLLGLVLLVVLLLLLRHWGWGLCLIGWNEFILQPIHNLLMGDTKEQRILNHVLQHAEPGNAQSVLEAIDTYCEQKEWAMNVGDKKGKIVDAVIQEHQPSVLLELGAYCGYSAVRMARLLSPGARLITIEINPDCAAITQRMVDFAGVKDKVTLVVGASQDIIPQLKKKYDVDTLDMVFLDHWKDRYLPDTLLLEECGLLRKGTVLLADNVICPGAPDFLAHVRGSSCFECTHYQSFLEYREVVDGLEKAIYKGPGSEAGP
# In short: (§1)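 Each enzyme was assayed with SAM and its substrate. SAH formation detected by MTase-Glo luminescence; single-point 40 uM screen[…].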
# [2] = target: Glycine N-methyltransferase (Homo sapiens) (UniProt Q14749); settings: purified enzyme, MTase-Glo SAH luminescence; measured here: GNMT inhibition; at 40 µM; stronger effect = lower value
# Chain of Glycine N-methyltransferase (Homo sapiens) (Q14749 whole entry, looked up): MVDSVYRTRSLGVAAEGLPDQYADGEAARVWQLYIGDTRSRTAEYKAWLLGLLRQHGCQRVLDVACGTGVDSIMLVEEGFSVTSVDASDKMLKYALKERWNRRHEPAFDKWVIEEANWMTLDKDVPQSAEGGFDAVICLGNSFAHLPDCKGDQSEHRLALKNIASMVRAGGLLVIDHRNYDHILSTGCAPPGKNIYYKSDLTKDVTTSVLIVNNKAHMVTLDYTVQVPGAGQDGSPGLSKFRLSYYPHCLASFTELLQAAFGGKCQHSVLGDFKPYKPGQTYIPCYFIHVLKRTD
# In short: as §1
# [3] = target: Guanidinoacetate N-methyltransferase (Homo sapiens) (UniProt Q14353); settings: purified enzyme, MTase-Glo SAH luminescence; measured here: GAMT inhibition; at 40 µM; stronger effect = lower value
# In short: as §1
# [4] = target: Histamine N-methyltransferase (Homo sapiens) (UniProt P50135); settings: purified enzyme, MTase-Glo SAH luminescence; measured here: HNMT inhibition; at 40 µM; stronger effect = lower value
# Chain of Histamine N-methyltransferase (Homo sapiens) (P50135 whole entry, looked up): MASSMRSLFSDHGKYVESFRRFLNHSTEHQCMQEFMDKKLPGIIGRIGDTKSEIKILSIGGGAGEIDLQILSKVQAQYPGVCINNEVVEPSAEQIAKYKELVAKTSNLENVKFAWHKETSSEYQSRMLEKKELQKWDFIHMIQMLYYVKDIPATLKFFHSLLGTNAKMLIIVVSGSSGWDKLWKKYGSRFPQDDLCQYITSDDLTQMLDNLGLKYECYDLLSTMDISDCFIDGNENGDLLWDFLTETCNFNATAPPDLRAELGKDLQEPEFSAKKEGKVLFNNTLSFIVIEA
# In short: as §1
# [5] = target: Nicotinamide N-methyltransferase (Homo sapiens) (UniProt P40261); settings: purified enzyme, MTase-Glo SAH luminescence; measured here: NNMT inhibition; at 40 µM; stronger effect = lower value
# Chain of Nicotinamide N-methyltransferase (Homo sapiens) (P40261 whole entry, looked up): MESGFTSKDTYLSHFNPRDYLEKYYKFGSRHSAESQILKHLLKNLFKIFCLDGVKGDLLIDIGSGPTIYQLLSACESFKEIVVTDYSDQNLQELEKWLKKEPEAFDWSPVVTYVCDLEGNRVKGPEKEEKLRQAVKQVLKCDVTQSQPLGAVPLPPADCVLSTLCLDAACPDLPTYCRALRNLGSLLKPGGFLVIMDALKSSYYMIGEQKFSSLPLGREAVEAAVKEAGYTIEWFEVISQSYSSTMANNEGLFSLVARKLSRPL
# In short: as §1
# [6] = target: Phenylethanolamine N-methyltransferase (Homo sapiens) (UniProt P11086); settings: purified enzyme, MTase-Glo SAH luminescence; measured here: PNMT inhibition; at 40 µM; stronger effect = lower value
# Chain of Phenylethanolamine N-methyltransferase (Homo sapiens) (P11086 whole entry, looked up): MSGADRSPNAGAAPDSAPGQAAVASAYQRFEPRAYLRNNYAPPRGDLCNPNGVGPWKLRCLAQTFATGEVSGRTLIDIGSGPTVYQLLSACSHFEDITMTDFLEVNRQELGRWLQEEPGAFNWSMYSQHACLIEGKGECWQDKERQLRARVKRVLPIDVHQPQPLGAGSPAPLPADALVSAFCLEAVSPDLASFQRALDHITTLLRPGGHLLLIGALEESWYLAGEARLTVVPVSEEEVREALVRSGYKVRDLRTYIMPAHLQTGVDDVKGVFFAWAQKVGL
# In short: as §1
# % is set by controls: 0 for no effect and ±100 for the full control effect.
SMILES,"activity change, negative = inhibition [1]","activity change, negative = inhibition [2]","activity change, negative = inhibition [3]","activity change, negative = inhibition [4]","activity change, negative = inhibition [5]","activity change, negative = inhibition [6]",outcome [1]
C[C@@H]1C[C@H]2O[C@@]3(O[C@@H]2C(C)(C)O)C(O)[C@@]2(C)C4CCC5C(C)(C)[C@@H](O[C@H]6OC[C@H](O)[C@@H](O)[C@@H]6O)CC[C@@]56C[C@@]46CC[C@]2(C)C13 (stereo partly drawn),-3.8% (inactive),0%,-1.51%,-4.39%,-13.7%,-0.709%,–
CN(C)CCN(C)[C@H]1[C@@H]2OC[C@@H](O2)[C@@H](NCc2ccc(N(C)C)cc2)[C@@H]1O,2.76% (inactive),0.488%,1.19%,0.035%,-5%,0.902%,–
COc1ccc(CN2C(=O)c3ccc(-c4ccco4)n3CC2(C)C(=O)NC2CCCCCC2)cc1 (stereo not drawn),-2.99% (inactive),-14.7%,0.968%,-7.66%,-8.88%,-4.52%,–
COC1CCN(CC2CCCCCN2C(=O)NCc2ccc(F)cc2)CC1 (stereo not drawn),0.269% (inactive),-0.541%,-1.47%,0.992%,0.892%,-1.43%,–
COc1ccccc1N1CCN(C(=O)C[C@@H]2C[C@@H](C(C)C)[C@H](CO)C=C2C)CC1,-4.58% (inactive),-5.78%,-7.59%,-2.03%,-11.8%,3.34%,–
CCCCN1C(=O)c2cc(C(=O)NCc3cccc(OC)c3)nn2CC1(C)C(=O)NC1CCCC1 (stereo not drawn),4.35% (inactive),5.79%,1.34%,1.56%,5.98%,5.6%,–
Cc1ccccc1CN1C(=O)c2cc(-c3cccs3)nn2CC1(C)C(=O)NC1CCCCC1 (stereo not drawn),0.113% (inactive),-0.305%,0%,0.259%,3.22%,-1.18%,–
CCCS(=O)(=O)N1CCCC(Cc2noc(-c3cnccn3)n2)C1 (stereo not drawn),-2.88% (inactive),-4%,-4.91%,-0.21%,-5.94%,-4.02%,–
CCOc1ccccc1CN1C(=O)c2ccc(-c3ccco3)n2CC1(C)C(=O)NC1CCCCC1 (stereo not drawn),5.26% (inactive),-1.1%,0%,5.47%,3.87%,0.061%,–
COc1c(C)c(OCC=C(C)C)cc2c1C(=O)NC2=O,2.98% (inactive),1.17%,8.39%,6.71%,-18%,-15.7%,–
Cc1nc2c(c(NC3CC3)n1)CCN(C(=O)CCc1cccnc1)CC2,-0.626% (inactive),-3.41%,-8.98%,-2.51%,-8.36%,-4.07%,–
CCc1ccc(NS(=O)(=O)c2cc3c(cc2C)n(C)c(=O)n3C)cc1,6.7% (inactive),2.79%,0%,1.74%,-13.9%,-1.81%,–
Cn1c(=O)c2ccc(C(=O)NC3CCCCC3)cc2n2c(SCc3cccc(Cl)c3)nnc12,2.97% (inactive),2.72%,0.691%,2.66%,1.84%,5.9%,–
CC1CCCC(NC(=O)C2(C)Cn3c(nc4ccccc43)C(=O)N2Cc2ccc(Cl)cc2)C1C (stereo not drawn),1.59% (inactive),-0.93%,1.75%,0.57%,2.43%,-2.27%,–
CC1(C(=O)NC2CCCCC2)Cn2c(ccc2-c2ccccc2)C(=O)N1CCC1=CCCCC1 (stereo not drawn),6.36% (inactive),9.19%,0.753%,8.84%,8.48%,6.08%,–
Cc1nc2c(c(-c3ccc(O)cc3)n1)CN(C(=O)c1ccccc1C)CCC2,-2.56% (inactive),-6.74%,-3.52%,-0.862%,-11.6%,-8.96%,–
CC1(C)CC[C@]2(C(=O)O[C@@H]3O[C@H](CO)[C@@H](O)[C@H](O)[C@H]3O)CC[C@]3(C)C(=CCC4[C@@]5(C)CC[C@H](O[C@@H]6O[C@H](C(=O)O)[C@@H](O)[C@H](O)[C@H]6OC6OC(CO)C(O)C(O)C6O)C(C)(C)C5CC[C@]43C)[C@@H]2C1 (stereo partly drawn),-21.1% (inactive),2.46%,8.94%,8.45%,-9.17%,7.25%,–
COc1cc(NC(=O)CSc2nnc3n(CC(C)C)c(=O)c4ccccc4n23)cc(OC)c1,1.19% (inactive),0.652%,4.16%,4.88%,0.518%,1.8%,–
Cc1ccc(COc2ccc3c(-c4ccccc4)cc(=O)oc3c2)cc1,1.55% (inactive),-1.02%,8.91%,3.98%,6.08%,-3.92%,–
CCCN1C(=O)c2cc3sccc3n2CC1(C)C(=O)NC1CCC(C)CC1 (stereo not drawn),0.545% (inactive),0.536%,4.2%,-0.49%,0.936%,-2.48%,–
CCC[C@H]1CN(C(=O)c2ccc3c(c2)NC(=O)CN3)C[C@@H]1N,-3.16% (inactive),-3.38%,-8.81%,-2.88%,-6.82%,-2.87%,–
CCCn1c(=O)c2cc(Cl)ccc2n2c(SCC(=O)Nc3cccc(Cl)c3)nnc12,-3.39% (inactive),-7.66%,-0.122%,1.87%,-14%,-4.95%,–
CN1CCCC1Cc1c[nH]c2ccc(CCS(=O)(=O)c3ccccc3)cc12 (stereo not drawn),–,-2.16%,–,-89.9%,–,–,active
CC(C)Cn1c(=O)c2ccccc2n2c(=O)n(Cc3ccccc3Cl)nc12,3.16% (inactive),2.72%,1.02%,6.97%,-2.52%,3.52%,–
Clc1cc(NCc2ccccn2)n2nccc2n1,-4.71% (inactive),-11.1%,-2.25%,-0.734%,-13.1%,6.59%,–
CN(CCCNC(=O)CCCc1nnc2n3nc(-c4ccccc4)nc3c3ccccc3n12)Cc1ccccc1,-4.54% (active),-16.6%,1.44%,-57.9%,0.458%,-4.78%,–
